Source: PubChem BioAssay AID488784 (Sanford-Burnham Center for Chemical Genomics, 2010)
Screen size: about 1,000 compounds; about 700 (70%) were called active. The set was probably picked from earlier hits. A selection follows. Unmarked numbers belong to inactive results. Rule as the data show it: active = inhibition above about 50%; inactive = the rest.

Experiment: CASP1-PYCARD signaling inhibition in yeast, confirmatory test, counterassay for NLRP3 inhibitor program, one-dose (AID 488784)
Details: yeast expressing Caspase-1-ASC, luminescence counter screen; at 10 µM; active compounds read high

| Structure (SMILES) | inhibition |
| --- | --- |
| CCCCCCCCCCCCn1ccc(=N)cc1 | 59% (active) |
| O=C1/C(=C\c2ccc3c(c2)OCO3)N2CCC1CC2 | 60.4% (active) |
| Cc1cc2ccccn2c1C(C[N+](=O)[O-])c1c(F)cccc1Cl (centres undefined) | 12.2% |
| Cc1ccc(-c2nc3ccccc3c(=O)n2-c2ccc(Br)cn2)cc1 | 44% |
